Measurements published in PubChem BioAssay (NCI).
About 79,000 compounds went through this panel and 15% of them were active in at least one assay; those are over-represented in the sample as a whole. Active and inactive are the calls of the source. Cut-off read from the data, not from the text of the source: active = growth inhibition above about 70%; inactive = the rest.

What was measured:
[1] = NCI Yeast Anticancer Drug Screen. Data for the wt1 strain (AID 149);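 note: 0% = growth of vehicle-treated wt1 cultures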; conditions: S. cerevisiae wt1 strain (SPY 50644) growth inhibition, stronger effect = higher value
Procedure, shortened: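 Growth inhibition read against vehicle controls after compound exposure of the wt1 yeast strain.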

[2] = NCI Yeast Anticancer Drug Screen. Data for the rad50EPP+ strain (AID 151);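 note: 0% = growth of vehicle-treated control cultures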; conditions: S. cerevisiae rad50 mutant strain, stronger effect = higher value
Procedure, shortened: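 Compounds were applied to the rad50EPP+ yeast strain, which bears a defined DNA repair alteration, and growth inhibition was determined relative to vehicle-treated cultures.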

[3] = NCI Yeast Anticancer Drug Screen. Data for the mgt1 strain (AID 153); conditions: S. cerevisiae mgt1 mutant growth inhibition, stronger effect = higher value
Procedure, shortened: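 Strain: mgt1 yeast, one of a set carrying defined DNA damage repair or cell cycle control alterations. Compound-treated growth compared with vehicle.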

[4] = NCI Yeast Anticancer Drug Screen. Data for the rad50 strain (AID 155);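 note: 0% = growth of vehicle-only cultures of the same strain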; conditions: S. cerevisiae rad50 strain growth inhibition, stronger effect = higher value
Procedure, shortened: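 Readout: growth inhibition relative to vehicle-treated cultures. Compound exposure was carried out in a genetically defined yeast strain deficient in DNA damage repair.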

[5] = NCI Yeast Anticancer Drug Screen. Data for the mec2-1 strain (AID 157); conditions: S. cerevisiae mec2-1 strain, stronger effect = higher value
Procedure, shortened: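 Strain: mec2-1 (DNA repair/cell cycle alteration). Compound exposure, then growth measured; inhibition expressed relative to vehicle.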

[6] = NCI Yeast Anticancer Drug Screen. Data for the rad14 strain (AID 159);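 note: 0% = growth of vehicle-treated control cultures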; conditions: S. cerevisiae rad14 strain growth inhibition, stronger effect = higher value
Procedure, shortened: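 Growth inhibition vs vehicle controls; genetically altered yeast strain (DNA damage repair defect) treated with test compounds.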

[7] = NCI Yeast Anticancer Drug Screen. Data for the CLN2oe strain (AID 163);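 note: 0% = growth of vehicle-only control cultures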; conditions: S. cerevisiae CLN2oe strain, stronger effect = higher value
Procedure, shortened: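 Growth of a genetically modified yeast strain is measured after compound exposure and compared with cultures given vehicle alone.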

[8] = NCI Yeast Anticancer Drug Screen. Data for the cln2 rad14 strain (AID 165);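 note: 0% = growth equal to vehicle treated cultures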; conditions: S. cerevisiae cln2 rad14 strain, stronger effect = higher value
Procedure, shortened: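 Compounds are applied to the cln2 rad14 yeast strain, and growth is then compared with that of vehicle-treated cultures to give inhibition.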

[9] = NCI Yeast Anticancer Drug Screen. Data for the bub3 strain (AID 167); conditions: S. cerevisiae bub3 mutant strain, stronger effect = higher value
Procedure, shortened: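 Readout: yeast growth inhibition, expressed relative to vehicle-only wells. The test organism is a mutant strain from a panel with lesions in DNA repair or checkpoint genes.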

[10] = NCI Yeast Anticancer Drug Screen. Data for the wt2 strain (AID 169);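 note: 0% = growth of vehicle-treated yeast cultures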; conditions: S. cerevisiae wt2 strain growth inhibition, stronger effect = higher value
Procedure, shortened: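 This strain belongs to a panel of yeast strains with defined genetic alterations in DNA damage repair or cell cycle control. Compounds are applied, and growth inhibition is measured against vehicle-treated cultures.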

[11] = NCI Yeast Anticancer Drug Screen. Data for the mlh1 strain (AID 171);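 note: 0% = growth of vehicle-treated control cultures of the same strain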; conditions: S. cerevisiae mlh1 strain growth inhibition, stronger effect = higher value
Procedure, shortened: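 Growth of the mutant yeast strain after compound exposure, expressed as inhibition relative to vehicle-only controls.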

[12] = NCI Yeast Anticancer Drug Screen. Data for the sgs1 strain (AID 173);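 note: 0% = growth of vehicle-only control cultures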; conditions: S. cerevisiae sgs1 mutant, stronger effect = higher value
Procedure, shortened: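 Growth of a yeast strain bearing a defined genetic alteration is measured after compound treatment. Inhibition is expressed relative to vehicle-only controls.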

[13] = NCI Yeast Anticancer Drug Screen. Data for the mlh1 rad18 strain (AID 175); conditions: S. cerevisiae mlh1 rad18 strain growth inhibition, stronger effect = higher value
Procedure, shortened: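 Read-out is yeast growth inhibition, calculated against vehicle-only controls. The compound was applied to a strain engineered with DNA damage repair alterations.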

[14] = NCI Yeast Anticancer Drug Screen. Data for the rad18 strain (AID 177); conditions: S. cerevisiae rad18 mutant growth inhibition, stronger effect = higher value
Procedure, shortened: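 Growth of the mutant yeast strain after compound exposure, normalised to vehicle-only cultures.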

[15] = at 5.0 µM (retest, dose inferred, filed as 0.5)
[16] = at 50.0 µM (retest, dose inferred, filed as 5.0)

Measured: growth inhibition

CNC(=S)N/N=C(/C)CCC/C(C)=N/NC(=S)NC
active: [4]; at 11.0 µM 87% | [4]; at 33.0 µM 89% | [4]; at 100.0 µM 92% | [7]; at 1.2 µM 80% | [7]; at 3.7 µM 97% | [7]; at 11.0 µM 98% | [7]; at 33.0 µM 98% | [7]; at 100.0 µM 97% | [9]; [15] 70% | [9]; at 33.0 µM 73% | [9]; at 100.0 µM 74% | [10]; at 11.0 µM 78% | [10]; at 33.0 µM 72%
inactive: [1]; at 1.2 µM 1% | [1]; at 3.7 µM 35% | [1]; at 11.0 µM 48% | [1]; at 33.0 µM 45% | [1]; at 100.0 µM 44% | [2]; at 1.2 µM -9% | [2]; at 3.7 µM 17% | [2]; at 11.0 µM 37% | [2]; at 33.0 µM 59% | [2]; at 100.0 µM 43% | [3]; at 1.2 µM 3% | [3]; at 3.7 µM 12% | [3]; at 11.0 µM 22% | [3]; at 33.0 µM 22% | [3]; at 100.0 µM 32% | [4]; at 1.2 µM 36% | [4]; at 3.7 µM 67% | [4]; [15] 40% | [4]; [16] 37% | [4]; at 50.0 µM 66.8% | [5]; at 1.2 µM 27% | [5]; at 3.7 µM 42% | [5]; [15] 66% | [5]; at 11.0 µM 53% | [5]; at 33.0 µM 48% | [5]; [16] 55% | [5]; at 50.0 µM 43.4% | [5]; at 100.0 µM 35% | [6]; at 1.2 µM 30% | [6]; at 3.7 µM 44% | [6]; at 11.0 µM 61% | [6]; at 33.0 µM 61% | [6]; at 100.0 µM 52% | [8]; [15] 21% | [8]; [16] -2% | [8]; at 50.0 µM 27.2% | [9]; at 1.2 µM 43% | [9]; at 3.7 µM 62% | [9]; at 11.0 µM 65% | [9]; [16] 69% | [9]; at 50.0 µM 54.4% | [10]; at 1.2 µM 16% | [10]; at 3.7 µM 58% | [10]; at 100.0 µM 67% | [11]; at 1.2 µM -2% | [11]; at 3.7 µM 34% | [11]; at 11.0 µM 52% | [11]; at 33.0 µM 37% | [11]; at 100.0 µM 40% | [12]; at 1.2 µM 14% | [12]; at 3.7 µM 24% | [12]; at 11.0 µM 65% | [12]; at 33.0 µM 63% | [12]; at 100.0 µM 62% | [13]; [15] 55% | [13]; [16] 63% | [13]; at 50.0 µM 62.4% | [14]; at 1.2 µM 1% | [14]; at 3.7 µM 21% | [14]; at 11.0 µM 19% | [14]; at 33.0 µM 24% | [14]; at 100.0 µM 37%
